Assay outcomes: PubChem, Paczesny and Yang Labs, IUPUI and University of Michigan
The entries come from a sample that favours hits as a whole.
ST2 IL33 inh – IL1RL1 inhibition; Q01638; AlphaLISA ST2-Fc/biotin-IL-33 interaction, 1 h; inhibition, % for hits at 17 µM; 78,000 tested, 2.3% active; AID 1259354; in the data active means inhibition above about 30%
Target sequence (Q01638 whole entry, looked up): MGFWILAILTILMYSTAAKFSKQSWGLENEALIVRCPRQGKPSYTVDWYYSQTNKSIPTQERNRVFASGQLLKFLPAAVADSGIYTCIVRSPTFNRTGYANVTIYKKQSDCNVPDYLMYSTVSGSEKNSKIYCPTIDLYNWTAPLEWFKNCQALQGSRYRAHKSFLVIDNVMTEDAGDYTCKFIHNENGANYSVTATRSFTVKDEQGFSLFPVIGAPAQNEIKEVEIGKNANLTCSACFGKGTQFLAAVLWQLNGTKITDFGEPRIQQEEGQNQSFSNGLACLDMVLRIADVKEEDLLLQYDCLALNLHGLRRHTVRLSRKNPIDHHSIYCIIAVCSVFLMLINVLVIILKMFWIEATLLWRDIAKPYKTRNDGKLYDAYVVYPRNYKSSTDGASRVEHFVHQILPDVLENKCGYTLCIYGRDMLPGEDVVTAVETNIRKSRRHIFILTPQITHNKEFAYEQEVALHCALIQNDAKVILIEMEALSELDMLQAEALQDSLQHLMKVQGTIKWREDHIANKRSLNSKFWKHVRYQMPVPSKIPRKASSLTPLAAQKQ
Starred values were filed as active, the others as inactive; i = inactive.

SMILES	ST2 IL33 inh
CN(Cc1nc(-c2ccc3c(c2)OCO3)no1)CC1(N2CCCCC2)CCCCC1	i
O=[N+]([O-])c1ccc(O)c(C=Nc2ccc(-c3nc4ncccc4o3)cc2)c1	i
CCOc1ccc(CN2CCc3ccccc3C2)cc1	i
COc1ccc(CC(=O)Nc2ccc(Nc3nc(C)cc(Nc4ccc(OC)cc4)n3)cc2)cc1	33.0%*
Cc1ccc(Nc2nc(-c3ccccc3)cs2)cc1	i
Cc1cccc(N=Cc2nc(-c3ccc(Cl)cc3)oc2O)c1	i
O=[N+]([O-])c1ccc(N2CCN(Cc3ccoc3)CC2)cc1	i
Cc1ccc(N2CCCS2(=O)=O)cc1NC(=O)COc1ccccc1F	i
CCOC(=O)c1oc2ccccc2c1NC(=O)COc1ccccc1OC	i
Cn1ccnc1SCCNS(=O)(=O)NCc1ccccc1	31.0%*
CC1SC2(CCCCC2)N(c2ccc(Cl)cc2)C1=O (configuration not stated)	i
COCCCNc1oc(-c2ccc(F)cc2)nc1C#N	i
O=C(N[C@H]1CCN2C(=O)c3ccc(Cl)cc3NC(=O)[C@H]12)C1CCCC1	i
O=C(C1CCC(CNS(=O)(=O)c2cccc3nsnc23)CC1)N1CCc2ccccc21 (configuration not stated)	i
Cc1cc(/C=C(\C#N)C(=O)Nc2ccccc2)c(C)n1-c1ccc(F)cc1	i
CC(C)CCN(C)C1CCN(S(=O)(=O)c2ccc(Cl)cc2)CC1	i
CC(=O)Nc1ccc(S(=O)(=O)Nc2ccc(C(C)C)cc2)cc1	i
CCc1cnc(C)nc1N1CCN(S(=O)(=O)c2ccccc2)CC1	i
O=C(NC1CCCC1)c1cc(-c2cccs2)on1	i
COc1ccc(C(=O)Nc2nc3ccc(S(C)(=O)=O)cc3s2)c(OC)c1	i
COc1cccc(NC(=O)N[C@H]2CCN3C(=O)[C@@H](Cc4ccccc4)NC(=O)[C@H]23)c1	i
CCOc1ccc(NC(=O)c2ccccc2Cl)cc1	i
O=C(O)CCCNC(=O)Cn1cnc2sc3c(c2c1=O)CCCC3	i
O=C(NC[C@H]1O[C@@H](CO)[C@@H](O)[C@H]1N1CCN(c2ccc(F)cc2)CC1)c1ccc(F)c(Cl)c1	34.0%*
CC(C)[C@H]1NC(=O)[C@@H]2[C@@H](NC(=O)NC3CCCCC3)CCN2C1=O	43.0%*
SMILES	ST2 IL33 inh
O=C(Nc1cc(Cl)cc(Cl)c1)c1cnc2n(c1=O)CCS2	i
Oc1ccccc1-c1nc2ccccc2[nH]1	i
COC(=O)c1ccc(CSc2nc3c(c(=O)n2-c2ccc(C)cc2)SCC3)o1	i
O=C(Nc1ccc(N2CCCC2)cc1)c1cc(I)ccc1Cl	51.0%*
COc1ccc(/C=C2\N=C(c3cccc(C)c3)OC2=O)c(OC)c1OC	48.0%*
CC(=O)OC(C)(C)/C=C/C(=O)[C@](C)(O)C1[C@H](O)C[C@@]2(C)[C@@H]3CC=C4[C@@H](C[C@H](O[C@@H]5O[C@H](CO)[C@@H](O)[C@H](O)[C@H]5O)C(=O)C4(C)C)[C@]3(C)C(=O)C[C@]12C (some centres not stated)	i
C=CCn1c(C)nc2c(sc3nc4c(cc32)COC(C)(C)C4)c1=O	i
O=[N+]([O-])c1cccc(-c2noc([C@@H]3C[C@@H](O)CN3Cc3ccc(CO)o3)n2)c1	58.0%*
O=[N+]([O-])c1cc2c(cc1C=Nc1ccc(Cl)c(C(F)(F)F)c1)OCO2	i
Cc1c(Cc2ccccc2)c(NCCCO)n2c(nc3ccccc32)c1C#N	i
CC(C)=C1C=CC(=C(C)C)S1(=O)=O	i
Cc1cc(C)cc(N2CCN(Cc3cnn(C)c3C3CC3)CC2=O)c1	i
Cc1sc2ncnc(N3CCN(c4cccc(Cl)c4)CC3)c2c1C	i
Cc1ccn2cc(-c3ccc(Cl)cc3)nc2c1	i
O=C(NCCCN1CCCCC1)c1ccc2c(c1)N(Cc1ccc(F)cc1Cl)C(=O)CS2	i
Cc1cccc(N=C2c3ccccc3-c3ncccc32)c1	41.0%*
COc1ccc(NS(=O)(=O)c2c(Cl)nc(C)c(Cl)c2C)cc1	i
COCCn1cnc2cc(NC(=O)C3CCCCC3)cc(C(=O)N(C)CC3Cc4ccccc4O3)c21 (configuration not stated)	i
CC(Oc1ccc(Cl)cc1Cl)C(=O)Nc1cccc([N+](=O)[O-])c1 (configuration not stated)	30.0%*
COc1cc(NC(=O)NC[C@H]2O[C@@H](CO)[C@@H](O)[C@H]2N2CCN(c3cccc(C(F)(F)F)c3)CC2)cc(OC)c1	86.0%*
O=S(=O)(NCC(c1cccnc1)N1CCN(c2ccccc2F)CC1)c1ccc(Cl)cc1 (configuration not stated)	i
CC(=O)N1CCc2c(sc(NC(=O)c3nc4ccccc4s3)c2-c2nc3ccccc3s2)C1	i
O=C(NC(Nc1ccc(Cl)cc1)C(Cl)(Cl)Cl)c1cccc([N+](=O)[O-])c1 (configuration not stated)	i
COc1cccc(/C=C2/C(=O)NN(c3ccccc3)C2=O)c1OC	i
